In all, about 420,000 compounds went through this assay and about 64,000 (15%) were called active. Roughly 27% stayed inconclusive and do not appear here. Calls follow the shape of the dose curve; as a rule, active = well fitted inhibition curve with a large enough effect; inconclusive = small, poorly fitted or top-dose-only effect; inactive = flat fitted curve, though single readings scatter. These entries were drawn from the full list. Entries that show only a call come without a potency.
Experiment: qHTS for Inhibitors of human tyrosyl-DNA phosphodiesterase 1 (TDP1): qHTS in cells in absence of CPT; also: nearly all actives have a fitted effect of over 55% in size
Details: DT40 Tdp1-/- hTDP1 cells, no CPT, ATP luminescence, 48 h; activity change, negative = growth inhibition: at 46.2 µM (top of the series)
Summary of the method: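 Chicken DT40 Tdp1-/- cells complemented with human TDP1, screened without camptothecin (DMSO vehicle only), 400 cells/well. Compounds pin-transferred, cells incubated at 37 °C for at least 48 hr. Growth read as ATP-dependent luminescence (CellTiter-Glo, 30 min at RT).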
Potency is read from the fitted curve at half-maximal effect.

Structure (SMILES) | Potency
Cc1cccc(NC(=O)Cn2c(C(F)(F)F)nc3ccccc32)c1C | inactive
Cc1nnsc1C(=O)N/N=C/c1cccc(C(F)(F)F)c1 | inactive
Cc1ccc(C)c(-n2ccnc2SCC(N)=O)c1 | inactive
COc1cc(C=NC2CCCCC2)ccc1O | inactive
CC(CC(=O)O)C(=O)c1ccc(Cl)c([N+](=O)[O-])c1 (stereo unspecified) | inactive
CC1CCCC(C)N1C(=O)COC(=O)COc1ccccc1C#N (stereo unspecified) | inactive
CC(C)N(C(=O)[C@H]1C[C@H](CC(=O)NC(C)(C)C)C(=O)N2CCc3c([nH]c4ccc(Cl)cc34)[C@]12C)C(C)C | 6.51 µM (active)
CSCCC(=O)N1CCCC(CNC(=O)c2ccccc2Cl)C1 (stereo unspecified) | inactive
C/C(=N\c1nc2ccccc2n1C)c1cc(Cl)ccc1O | inactive
COc1ccc(CCNS(=O)(=O)c2cn(C)nc2C)cc1 | inactive
CCOC(=O)c1ccc(N2C(=O)CC(N3CC(C)OC(C)C3)C2=O)cc1 (stereo unspecified) | inactive
CC1(C)Oc2ccc3ccc(=O)oc3c2/C(=N/O)C1=O | inactive
COC(=O)Cc1c(O)ccn(Cc2cccc(C(F)(F)F)c2)c1=O | inactive
O=C(O)C1CCCN1C1=NS(=O)(=O)c2ccccc21 (stereo unspecified) | inactive
NC(=O)C(=O)N/N=C/c1ccc([N+](=O)[O-])o1 | 15 µM (active)
Cc1c(C(=O)NNC(=O)c2ccncc2)oc2ccccc12 | inactive
CSc1ccccc1NC(=O)c1cc(Cl)sc1Cl | inactive
O=C(OCC(=O)N1CCCC1=O)c1cc(S(=O)(=O)N2CCOCC2)ccc1Cl | inactive
Cn1c(=O)[nH]c2c(c(C(=O)O)nn2C)c1=O | inactive
O=C(CCNS(=O)(=O)c1ccccc1)NCCCc1ccccc1 | inactive
CC(=O)N[C@@H](C)C(=O)N1CCC(n2nccc2NC(=O)CCCc2ccccc2)CC1 | inactive

Structure (SMILES) | Potency
C/C(=N\NC(=O)c1nc(C)cc(C)n1)c1ccccc1 | inactive
CC(C)NS(=O)(=O)c1ccc(CCC(=O)N2CCOCC2)cc1 | inactive
COc1ccc(CC(=O)NC2CCSc3ccccc32)cc1OC (stereo unspecified) | inactive
COc1ccc(CNC(=O)c2ccc(-c3cccnc3)c3ccoc23)cc1OC | 18.4 µM (active)
Cc1c(Br)c([N+](=O)[O-])nn1CC(=O)N1CCN(Cc2ccccc2)CC1 | inactive
CC(=O)Nc1ccc(S(=O)(=O)N2CCSCC2)cc1 | inactive
O=C1CC(c2ccccc2)C(=O)N1c1cccc(O)c1 (stereo unspecified) | inactive
Cc1ccc(-c2csc(NC(=O)C3=COCCO3)n2)cc1C | 4.11 µM (active)
COc1ccccc1CNC(=O)COC(=O)CNS(=O)(=O)c1ccc(NC(C)=O)cc1 | inactive
Cc1ccc(Nc2nc(CSc3nnc(-c4ccncc4)n3-c3ccccc3C)cs2)cc1 | 11.6 µM (active)
CC(C)(CNCC(O)c1ccccc1)N1CCOCC1 (stereo unspecified) | inactive
COCCn1c(C)cc(C(=O)COC(=O)CNC(=O)c2ccco2)c1C | inactive
O=c1cc(CN2CCN(S(=O)(=O)/C=C/c3ccccc3)CC2)c2ccc(O)cc2o1 | 20.6 µM (active)
Cc1cc2c(cc1C)C(c1cccc(OC(C)C)c1)CC(=O)N2 (stereo unspecified) | 23.1 µM (active)
CCN(CC(=O)Nc1c(F)cccc1F)C(=O)CN1c2cccc3cccc(c23)S1(=O)=O | inactive
Cc1ccc(-c2c3c(=O)n(C)c(=O)n(C)c3cn2-c2ccccc2O)cc1 | inactive
Cn1c(SCC(=O)N/N=C/c2ccc(O)c(O)c2)nc2ccccc21 | 18.4 µM (active)
CC(OC(=O)c1ccc(Cl)cc1O)C(=O)NCCC1=CCCCC1 (stereo unspecified) | inactive
CC(C)c1nc(SCC(=O)NC(=O)NC(C)(C)C)n[nH]1 | inactive
Cc1ccc2nc(SC(C)C(=O)NCc3ccco3)[nH]c2c1 (stereo unspecified) | inactive
CCOc1ccc(NC(=O)c2ccccc2NS(C)(=O)=O)cc1 | 18.4 µM (active)

Structure (SMILES) | Potency
CC(=O)N(OCc1ccc(OC(C)C)c(Cl)c1)C(C)=O | inactive
CC(C)c1cc(C(=O)O)n[nH]1 | inactive
O=C1OC(NC(=O)c2ccccc2)C(N2CCOCC2)=C1Cl (stereo unspecified) | inactive
COc1cc(OC)c(NC(=O)C2CCCN2C(=O)OCc2ccccc2)cc1Cl (stereo unspecified) | inactive
CCCn1c(C)cc(/C=C(\C#N)C(=O)OCC(=O)N(C)c2c(N)n(Cc3ccccc3)c(=O)[nH]c2=O)c1C | inactive
Nc1cccc(-c2cncc(N3CCN(Cc4ccccn4)CC3)n2)c1 | inactive
O=S(=O)(ON(c1ccccc1)S(=O)(=O)c1ccccc1)c1ccccc1 | inactive
Cc1ccc(-c2ccnc3nc(Sc4ncc(C(F)(F)F)cc4Cl)nn23)cc1 | inactive
COc1ccccc1CNc1ncncc1-c1cccc(NS(C)(=O)=O)c1 | inactive
Nc1cc(N2CCCCCC2)c2nonc2c1[N+](=O)[O-] | inactive
COC(=O)Cc1cnc(NC(=O)CSc2nc(C(C)C)cc(=O)[nH]2)s1 | inactive
COc1ccc2oc(C(=O)OCC(=O)N(CC(C)C)c3c(N)n(Cc4ccccc4)c(=O)[nH]c3=O)c(C)c2c1 | 16.4 µM (active)
Cc1cc(NC(=O)CSc2nccn2-c2ccc([N+](=O)[O-])cc2)no1 | inactive
O=C(NCC(O)c1ccc([N+](=O)[O-])cc1)C1CCCCC1 (stereo unspecified) | inactive
N/C(=N\OC(=O)CCc1ccccc1)c1cccnc1 | inactive
COc1ccc(S(=O)(=O)N(C)C)cc1NC(=O)CSc1ncccn1 | 13 µM (active)
CC(C(=O)NC1CCCC1)N(c1ccc(Oc2ccccc2)cc1)S(C)(=O)=O (stereo unspecified) | inactive
COc1ccc2[nH]cc(CCNc3ncnc4ccc(-c5ccc(C(=O)N(C)C)cc5)cc34)c2c1 | 9.2 µM (active)
CCOC(=O)CC(=O)CSc1nc(-c2ccccc2)cc(-c2ccc(Cl)cc2)c1C#N | inactive

From PubChem BioAssay AID686978 (National Center for Advancing Translational Sciences (NCATS), 2013)
